Measurements as given in article PMC7862700, “An all-to-all approach to the identification of sequence-specific readers for epigenetic DNA modifications on cytosine”.

Tests used:
Test in all cases: DAPPL (digital affinity profiling via proximity ligation, sequencing); 10 mM Tris-HCl pH 7.5, 50 mM NaCl, 1 mM DTT, 4% glycerol, room temperature, 30 min; GST-TFs on glutathione beads, 16-mer random dsDNA library, 0.1% formaldehyde crosslink after washing; high values mean tight binding
FLI1 = molecular target: T1, FLI1 (Homo sapiens, UniProt Q01543 1-452); settings: protein: recombinant; tags: N-terminal GST; dsDNA, one strand shown
T1 sequence: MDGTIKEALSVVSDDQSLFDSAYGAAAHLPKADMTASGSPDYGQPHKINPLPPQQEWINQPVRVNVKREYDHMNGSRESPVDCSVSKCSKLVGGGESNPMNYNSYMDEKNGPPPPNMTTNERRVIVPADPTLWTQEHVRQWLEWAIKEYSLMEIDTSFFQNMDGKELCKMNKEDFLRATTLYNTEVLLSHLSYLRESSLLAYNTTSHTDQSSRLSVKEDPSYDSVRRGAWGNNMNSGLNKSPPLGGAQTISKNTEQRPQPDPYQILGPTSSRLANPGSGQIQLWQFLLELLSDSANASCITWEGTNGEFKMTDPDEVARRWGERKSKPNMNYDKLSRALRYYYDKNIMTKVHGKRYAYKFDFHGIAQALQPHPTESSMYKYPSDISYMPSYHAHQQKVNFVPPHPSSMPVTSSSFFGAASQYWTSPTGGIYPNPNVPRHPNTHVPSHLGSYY
Method in brief: (§1)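 GST fusions of human transcription factors were expressed in yeast and captured with glutathione beads. Once given DNA barcodes and pooled alongside a tag-only sample, they were incubated for 30 min at room temperature with 200 nmole of a random double-stranded 16-mer DNA library in Tris/NaCl/DTT/glycerol buffer, then washed, crosslinked (0.1% formaldehyde), proximity-ligated, PCR-amplified and sequenced on an Illumina NextSeq500. The binding signal of each hexamer is its read frequency for a factor divided by its frequency for the tag-only sample.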

ELK1 = molecular target: T2, ELK1 (Homo sapiens, UniProt P19419 1-428); settings: protein: recombinant; tags: N-terminal GST; dsDNA, one strand shown
T2 sequence: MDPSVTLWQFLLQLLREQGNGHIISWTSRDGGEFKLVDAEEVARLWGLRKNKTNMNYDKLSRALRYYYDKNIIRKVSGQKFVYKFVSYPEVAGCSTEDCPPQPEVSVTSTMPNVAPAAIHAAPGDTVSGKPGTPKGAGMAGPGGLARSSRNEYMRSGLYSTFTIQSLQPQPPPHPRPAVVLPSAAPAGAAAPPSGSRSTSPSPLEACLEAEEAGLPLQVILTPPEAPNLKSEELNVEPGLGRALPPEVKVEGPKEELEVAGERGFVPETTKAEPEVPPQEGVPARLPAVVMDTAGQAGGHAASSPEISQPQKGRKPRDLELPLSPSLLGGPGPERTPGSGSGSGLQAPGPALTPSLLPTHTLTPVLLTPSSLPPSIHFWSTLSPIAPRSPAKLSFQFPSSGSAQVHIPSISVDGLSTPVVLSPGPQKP
Method in brief: as §1

GABPA = molecular target: T3, GABPA (Homo sapiens, UniProt Q06546 1-454); settings: protein: recombinant; tags: N-terminal GST; dsDNA, one strand shown
T3 sequence: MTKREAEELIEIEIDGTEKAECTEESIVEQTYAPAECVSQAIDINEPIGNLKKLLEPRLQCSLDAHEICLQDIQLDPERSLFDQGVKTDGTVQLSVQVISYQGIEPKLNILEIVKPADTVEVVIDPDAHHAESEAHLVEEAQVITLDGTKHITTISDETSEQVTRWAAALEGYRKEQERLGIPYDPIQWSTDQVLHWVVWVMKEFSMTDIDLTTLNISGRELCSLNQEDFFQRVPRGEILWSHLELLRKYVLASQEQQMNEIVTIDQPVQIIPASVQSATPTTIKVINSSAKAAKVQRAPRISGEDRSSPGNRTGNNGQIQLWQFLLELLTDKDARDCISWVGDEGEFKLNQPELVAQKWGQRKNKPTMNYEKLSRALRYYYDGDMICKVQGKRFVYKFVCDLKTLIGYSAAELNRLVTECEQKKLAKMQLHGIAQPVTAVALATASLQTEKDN
Method in brief: as §1

ERG = molecular target: T4, ERG (Homo sapiens, UniProt P11308 1-479); settings: protein: recombinant; tags: N-terminal GST; dsDNA, one strand shown
T4 sequence: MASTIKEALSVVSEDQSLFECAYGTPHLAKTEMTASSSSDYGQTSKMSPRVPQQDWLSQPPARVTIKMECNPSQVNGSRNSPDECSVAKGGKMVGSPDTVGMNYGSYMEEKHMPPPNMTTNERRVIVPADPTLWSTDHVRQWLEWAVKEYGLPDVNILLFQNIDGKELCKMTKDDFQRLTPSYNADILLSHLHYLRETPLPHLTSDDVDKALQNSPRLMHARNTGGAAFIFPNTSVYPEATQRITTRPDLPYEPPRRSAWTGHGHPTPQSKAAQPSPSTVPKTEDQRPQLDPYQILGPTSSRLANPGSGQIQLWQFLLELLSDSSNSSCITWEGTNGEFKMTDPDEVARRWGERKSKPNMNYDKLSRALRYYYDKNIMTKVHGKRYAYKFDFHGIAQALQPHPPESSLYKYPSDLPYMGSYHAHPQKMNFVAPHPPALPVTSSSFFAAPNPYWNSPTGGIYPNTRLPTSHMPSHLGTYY
Method in brief: as §1

ELF1 = ELF1 (Homo sapiens, UniProt P32519 1-619); settings: protein: recombinant; tags: N-terminal GST; dsDNA, one strand shown
Method in brief: as §1

EHF = molecular target: T5, EHF (Homo sapiens, UniProt Q9NZC4 1-300); settings: protein: recombinant; tags: N-terminal GST; dsDNA, one strand shown
T5 sequence: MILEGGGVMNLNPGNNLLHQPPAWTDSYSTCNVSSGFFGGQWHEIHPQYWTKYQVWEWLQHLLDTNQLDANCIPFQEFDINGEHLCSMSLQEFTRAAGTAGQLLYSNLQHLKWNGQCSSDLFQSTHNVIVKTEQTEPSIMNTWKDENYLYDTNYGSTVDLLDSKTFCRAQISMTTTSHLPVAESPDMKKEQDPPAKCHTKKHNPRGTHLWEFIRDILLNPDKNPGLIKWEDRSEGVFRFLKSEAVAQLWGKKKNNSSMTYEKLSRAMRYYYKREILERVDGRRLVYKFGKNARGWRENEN
Method in brief: as §1

SPI1 = SPI1 (Homo sapiens, UniProt P17947 1-270); settings: protein: recombinant; tags: N-terminal GST; dsDNA, one strand shown
Method in brief: as §1

SPIB = SPIB (Homo sapiens, UniProt Q01892 1-262); settings: protein: recombinant; tags: N-terminal GST; dsDNA, one strand shown
Method in brief: as §1

ELK3 = molecular target: T6, ELK3 (Homo sapiens, UniProt P41970 1-407); settings: protein: recombinant; tags: N-terminal GST; dsDNA, one strand shown
T6 sequence: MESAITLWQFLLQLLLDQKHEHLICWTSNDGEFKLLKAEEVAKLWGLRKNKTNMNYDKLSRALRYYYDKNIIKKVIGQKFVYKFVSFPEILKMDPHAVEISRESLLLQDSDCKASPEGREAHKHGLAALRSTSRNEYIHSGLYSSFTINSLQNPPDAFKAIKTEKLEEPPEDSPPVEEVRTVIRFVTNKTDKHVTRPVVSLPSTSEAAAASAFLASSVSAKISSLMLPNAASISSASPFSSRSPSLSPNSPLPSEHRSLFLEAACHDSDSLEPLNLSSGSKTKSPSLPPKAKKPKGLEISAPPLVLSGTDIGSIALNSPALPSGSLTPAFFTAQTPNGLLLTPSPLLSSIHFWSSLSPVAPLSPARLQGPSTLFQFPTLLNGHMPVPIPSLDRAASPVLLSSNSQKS
Method in brief: as §1

FEV = molecular target: T7, FEV (Homo sapiens, UniProt Q99581 1-238); settings: protein: recombinant; tags: N-terminal GST; dsDNA, one strand shown
T7 sequence: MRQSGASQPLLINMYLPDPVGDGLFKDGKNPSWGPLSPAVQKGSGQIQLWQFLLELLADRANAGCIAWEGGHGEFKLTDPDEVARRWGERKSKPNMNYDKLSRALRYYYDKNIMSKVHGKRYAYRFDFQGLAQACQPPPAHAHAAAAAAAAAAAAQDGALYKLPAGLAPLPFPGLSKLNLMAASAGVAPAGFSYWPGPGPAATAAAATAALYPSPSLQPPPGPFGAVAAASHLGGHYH
Method in brief: as §1

ETV5 = ETV5 (Homo sapiens, UniProt P41161 1-510); settings: protein: recombinant; tags: N-terminal GST; dsDNA, one strand shown
Method in brief: as §1

HSF1 = HSF1 (Homo sapiens, UniProt Q00613 1-529); settings: protein: recombinant; tags: N-terminal GST; chain copies: 3; dsDNA, one strand shown
Method in brief: as §1

SPIC = molecular target: T8, SPIC (Homo sapiens, UniProt Q8N5J4 1-248); settings: protein: recombinant; tags: N-terminal GST; dsDNA, one strand shown
T8 sequence: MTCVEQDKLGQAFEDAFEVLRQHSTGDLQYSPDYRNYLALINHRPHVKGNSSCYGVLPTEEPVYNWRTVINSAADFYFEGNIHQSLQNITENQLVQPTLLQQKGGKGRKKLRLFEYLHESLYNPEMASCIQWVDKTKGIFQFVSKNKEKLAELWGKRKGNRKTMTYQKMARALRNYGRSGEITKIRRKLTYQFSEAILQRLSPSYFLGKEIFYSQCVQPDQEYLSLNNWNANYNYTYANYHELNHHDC
Method in brief: as §1

ELF4 = ELF4 (Homo sapiens, UniProt Q99607 1-663); settings: protein: recombinant; tags: N-terminal GST; dsDNA, one strand shown
Method in brief: as §1

ELK4 = molecular target: T9, ELK4 (Homo sapiens, UniProt P28324-2 1-405); settings: protein: recombinant; tags: N-terminal GST; dsDNA, one strand shown
T9 sequence: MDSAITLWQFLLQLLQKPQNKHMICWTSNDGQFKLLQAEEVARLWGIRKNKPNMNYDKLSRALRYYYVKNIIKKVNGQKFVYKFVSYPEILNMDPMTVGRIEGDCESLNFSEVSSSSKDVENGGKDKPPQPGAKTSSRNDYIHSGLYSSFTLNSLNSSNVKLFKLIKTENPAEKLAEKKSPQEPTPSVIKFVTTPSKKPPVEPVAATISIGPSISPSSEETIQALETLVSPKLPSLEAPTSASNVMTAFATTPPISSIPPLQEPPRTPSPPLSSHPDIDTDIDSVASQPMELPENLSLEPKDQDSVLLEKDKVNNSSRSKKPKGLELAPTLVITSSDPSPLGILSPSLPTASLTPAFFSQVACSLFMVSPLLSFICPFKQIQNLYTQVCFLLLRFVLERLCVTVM
Method in brief: as §1

ETV2 = molecular target: T10, ETV2 (Homo sapiens, UniProt O00321 1-342); settings: protein: recombinant; tags: N-terminal GST; dsDNA, one strand shown
T10 sequence: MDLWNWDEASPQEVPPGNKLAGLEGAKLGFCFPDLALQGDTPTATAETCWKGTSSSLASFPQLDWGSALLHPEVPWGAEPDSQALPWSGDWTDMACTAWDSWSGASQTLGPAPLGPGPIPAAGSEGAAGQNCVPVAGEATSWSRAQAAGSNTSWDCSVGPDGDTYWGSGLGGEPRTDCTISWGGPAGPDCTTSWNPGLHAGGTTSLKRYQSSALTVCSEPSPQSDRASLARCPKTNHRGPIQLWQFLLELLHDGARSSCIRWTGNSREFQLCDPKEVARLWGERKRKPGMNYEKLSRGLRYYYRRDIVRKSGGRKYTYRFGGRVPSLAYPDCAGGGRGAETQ
Method in brief: as §1

ELF3 = molecular target: T11, ELF3 (Homo sapiens, UniProt P78545 1-371); settings: protein: recombinant; tags: N-terminal GST; dsDNA, one strand shown
T11 sequence: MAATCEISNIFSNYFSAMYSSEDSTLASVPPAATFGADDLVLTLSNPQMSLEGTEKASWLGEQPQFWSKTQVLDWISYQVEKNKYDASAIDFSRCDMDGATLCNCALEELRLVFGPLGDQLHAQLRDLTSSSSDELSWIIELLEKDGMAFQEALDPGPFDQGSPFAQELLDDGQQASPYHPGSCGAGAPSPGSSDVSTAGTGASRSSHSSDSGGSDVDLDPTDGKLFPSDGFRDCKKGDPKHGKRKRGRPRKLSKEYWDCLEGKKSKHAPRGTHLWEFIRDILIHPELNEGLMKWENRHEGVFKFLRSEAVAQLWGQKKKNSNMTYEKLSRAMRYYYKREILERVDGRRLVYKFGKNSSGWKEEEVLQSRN
Method in brief: as §1

CRX = CRX (Homo sapiens, UniProt O43186 1-299); settings: protein: recombinant; tags: N-terminal GST; dsDNA, one strand shown
Method in brief: as §1

ETV1 = ETV1 (Homo sapiens, UniProt P50549 1-477); settings: protein: recombinant; tags: N-terminal GST; dsDNA, one strand shown
Method in brief: as §1

Chain of HSF1 (Q00613 whole entry): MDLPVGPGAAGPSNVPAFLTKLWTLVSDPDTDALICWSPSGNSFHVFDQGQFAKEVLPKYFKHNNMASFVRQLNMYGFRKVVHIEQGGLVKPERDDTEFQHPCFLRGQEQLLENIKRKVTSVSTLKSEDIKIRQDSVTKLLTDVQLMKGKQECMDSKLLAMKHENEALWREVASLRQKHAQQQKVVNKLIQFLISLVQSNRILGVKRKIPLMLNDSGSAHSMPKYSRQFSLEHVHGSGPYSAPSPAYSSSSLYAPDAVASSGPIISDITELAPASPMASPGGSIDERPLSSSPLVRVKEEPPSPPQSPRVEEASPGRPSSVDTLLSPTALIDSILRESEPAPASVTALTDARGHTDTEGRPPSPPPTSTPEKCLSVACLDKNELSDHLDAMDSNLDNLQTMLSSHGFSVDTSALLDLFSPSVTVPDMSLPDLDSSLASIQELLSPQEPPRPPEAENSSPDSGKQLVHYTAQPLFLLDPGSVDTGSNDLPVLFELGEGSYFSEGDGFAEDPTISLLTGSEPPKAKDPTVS
Chain of CRX (O43186 whole entry): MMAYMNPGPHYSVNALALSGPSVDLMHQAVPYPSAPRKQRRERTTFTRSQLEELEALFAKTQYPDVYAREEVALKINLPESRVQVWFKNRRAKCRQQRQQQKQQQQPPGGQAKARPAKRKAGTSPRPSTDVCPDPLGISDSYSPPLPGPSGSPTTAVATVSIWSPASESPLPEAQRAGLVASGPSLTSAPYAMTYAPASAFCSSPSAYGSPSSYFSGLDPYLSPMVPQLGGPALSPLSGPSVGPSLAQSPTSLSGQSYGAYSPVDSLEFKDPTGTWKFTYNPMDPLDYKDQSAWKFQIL
Chain of ETV5 (P41161 whole entry): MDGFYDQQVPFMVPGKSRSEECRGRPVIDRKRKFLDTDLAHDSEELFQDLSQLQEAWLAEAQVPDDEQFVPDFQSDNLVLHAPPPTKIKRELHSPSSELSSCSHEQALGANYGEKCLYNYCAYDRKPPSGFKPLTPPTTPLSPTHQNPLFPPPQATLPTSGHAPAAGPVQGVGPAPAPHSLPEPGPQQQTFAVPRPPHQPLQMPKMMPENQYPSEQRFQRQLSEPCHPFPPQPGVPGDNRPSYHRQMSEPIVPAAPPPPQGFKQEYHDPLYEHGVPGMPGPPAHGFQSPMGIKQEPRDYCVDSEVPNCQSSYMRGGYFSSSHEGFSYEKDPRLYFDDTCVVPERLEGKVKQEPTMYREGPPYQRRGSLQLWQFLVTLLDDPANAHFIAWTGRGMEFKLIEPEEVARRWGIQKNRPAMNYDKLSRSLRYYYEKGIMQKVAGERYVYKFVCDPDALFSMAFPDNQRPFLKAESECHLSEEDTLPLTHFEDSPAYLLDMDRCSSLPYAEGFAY
Chain of ELF4 (Q99607 whole entry): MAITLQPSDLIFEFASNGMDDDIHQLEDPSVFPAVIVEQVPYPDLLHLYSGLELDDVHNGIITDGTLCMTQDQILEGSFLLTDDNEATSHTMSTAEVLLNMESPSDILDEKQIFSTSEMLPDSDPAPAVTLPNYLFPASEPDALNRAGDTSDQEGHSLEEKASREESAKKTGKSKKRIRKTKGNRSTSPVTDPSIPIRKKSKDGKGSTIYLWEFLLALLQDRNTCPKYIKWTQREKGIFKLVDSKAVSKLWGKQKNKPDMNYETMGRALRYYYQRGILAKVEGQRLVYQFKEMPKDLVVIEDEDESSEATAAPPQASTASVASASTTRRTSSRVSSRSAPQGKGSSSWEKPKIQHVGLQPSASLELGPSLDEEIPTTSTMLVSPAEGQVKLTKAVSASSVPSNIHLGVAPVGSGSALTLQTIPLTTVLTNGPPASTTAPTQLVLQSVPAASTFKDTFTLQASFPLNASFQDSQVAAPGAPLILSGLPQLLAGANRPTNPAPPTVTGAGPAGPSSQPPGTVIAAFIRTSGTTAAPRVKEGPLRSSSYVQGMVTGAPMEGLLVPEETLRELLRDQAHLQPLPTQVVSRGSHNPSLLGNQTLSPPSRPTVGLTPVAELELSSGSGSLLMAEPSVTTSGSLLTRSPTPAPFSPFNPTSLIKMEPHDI
Chain of ETV1 (P50549 whole entry): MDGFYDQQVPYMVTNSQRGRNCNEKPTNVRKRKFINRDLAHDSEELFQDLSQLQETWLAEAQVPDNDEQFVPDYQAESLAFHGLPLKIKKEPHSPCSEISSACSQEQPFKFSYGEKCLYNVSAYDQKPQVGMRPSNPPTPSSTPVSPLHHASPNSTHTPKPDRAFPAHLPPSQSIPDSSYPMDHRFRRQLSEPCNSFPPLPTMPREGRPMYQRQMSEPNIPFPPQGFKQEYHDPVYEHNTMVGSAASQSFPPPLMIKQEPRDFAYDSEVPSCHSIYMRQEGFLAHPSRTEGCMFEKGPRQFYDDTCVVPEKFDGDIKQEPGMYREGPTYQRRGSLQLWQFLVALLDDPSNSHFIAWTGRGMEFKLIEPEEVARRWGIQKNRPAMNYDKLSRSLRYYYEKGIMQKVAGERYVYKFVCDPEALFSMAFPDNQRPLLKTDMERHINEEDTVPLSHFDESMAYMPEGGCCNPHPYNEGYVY
Chain of ELF1 (P32519 whole entry): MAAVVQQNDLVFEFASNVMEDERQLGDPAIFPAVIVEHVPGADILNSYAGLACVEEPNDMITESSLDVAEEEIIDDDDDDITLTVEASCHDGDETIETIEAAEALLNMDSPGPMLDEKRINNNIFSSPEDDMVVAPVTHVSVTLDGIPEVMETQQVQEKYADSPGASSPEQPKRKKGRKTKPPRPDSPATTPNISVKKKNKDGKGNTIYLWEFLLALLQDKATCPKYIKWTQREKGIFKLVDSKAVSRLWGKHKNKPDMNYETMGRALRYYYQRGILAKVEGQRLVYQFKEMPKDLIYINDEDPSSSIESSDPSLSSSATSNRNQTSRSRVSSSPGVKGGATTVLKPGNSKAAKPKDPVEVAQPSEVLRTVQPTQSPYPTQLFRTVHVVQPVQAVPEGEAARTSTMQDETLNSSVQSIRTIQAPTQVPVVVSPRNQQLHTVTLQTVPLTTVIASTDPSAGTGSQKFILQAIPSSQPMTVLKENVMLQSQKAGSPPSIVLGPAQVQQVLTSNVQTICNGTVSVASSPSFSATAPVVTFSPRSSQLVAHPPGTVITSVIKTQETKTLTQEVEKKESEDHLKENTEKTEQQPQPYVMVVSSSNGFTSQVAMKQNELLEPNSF
Chain of SPIB (Q01892 whole entry): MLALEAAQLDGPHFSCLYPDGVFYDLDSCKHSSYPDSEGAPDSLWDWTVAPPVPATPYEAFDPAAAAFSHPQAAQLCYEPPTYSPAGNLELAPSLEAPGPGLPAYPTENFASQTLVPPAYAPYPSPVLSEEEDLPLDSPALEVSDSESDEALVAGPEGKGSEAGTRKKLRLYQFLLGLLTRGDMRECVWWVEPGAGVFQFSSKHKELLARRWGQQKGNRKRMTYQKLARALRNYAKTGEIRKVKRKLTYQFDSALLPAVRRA

What does the source list for TTTCCA?
binding signal (FLI1): 1.37 fold enrichment (6-mer frequency, TF over GST control); binding signal (ELK1): 1.31 fold enrichment (6-mer frequency, TF over GST control); binding signal (GABPA): 1.39 fold enrichment (6-mer frequency, TF over GST control); binding signal (ERG): 1.23 fold enrichment (6-mer frequency, TF over GST control); binding signal (ELF1): 1.36 fold enrichment (6-mer frequency, TF over GST control); binding signal (EHF): 1.27 fold enrichment (6-mer frequency, TF over GST control); binding signal (SPI1): 1.37 fold enrichment (6-mer frequency, TF over GST control); binding signal (SPIB): 1.39 fold enrichment (6-mer frequency, TF over GST control); binding signal (ELK3): 1.31 fold enrichment (6-mer frequency, TF over GST control); binding signal (FEV): 1.34 fold enrichment (6-mer frequency, TF over GST control); binding signal (ETV5): 1.28 fold enrichment (6-mer frequency, TF over GST control); binding signal (HSF1): 2.18 fold enrichment (6-mer frequency, TF over GST control); binding signal (SPIC): 1.18 fold enrichment (6-mer frequency, TF over GST control); binding signal (ELF4): 1.39 fold enrichment (6-mer frequency, TF over GST control); binding signal (ELK4): 1.39 fold enrichment (6-mer frequency, TF over GST control); binding signal (ETV2): 1.22 fold enrichment (6-mer frequency, TF over GST control); binding signal (ELF3): 1.19 fold enrichment (6-mer frequency, TF over GST control); binding signal (CRX): 1.61 fold enrichment (6-mer frequency, TF over GST control); binding signal (ETV1): 1.22 fold enrichment (6-mer frequency, TF over GST control)
